The list is not random: actives were taken first. Their share in the collection is about 10%.
Six1-Eya2 blk = Six1/Eya2 interaction inhibition | Q15475+O00167 | AlphaScreen GST-Six1/His-Eya2 binding, biochemical; hits give low values | activity change, % (no concentration beside the values) | hit rate 0.56% among 360,000 | AID 651725; in the data active = activity change below about -65%; inconclusive = mostly about -30% to -63%; also: % is scaled to controls: 0 for no effect and ±100 for the full control effect
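Compounds are tested against tagged Six1 and Eya2 proteins bridged by glutathione donor and nickel acceptor beads; after a one-hour incubation at 37 °C without light, AlphaScreen emission is recorded.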
CtBP-E1A blk = blocks the CtBP interaction with E1A; AlphaScreen GST-E1A/His-CtBP binding, 1536-well; hits give low values; activity change, % (test concentration not listed); hit rate 0.49% among 340,000; in the data active = activity change below about -65%; inconclusive = mostly about -30% to -63%; also: % is scaled to controls: 0 for no effect and ±100 for the full control effect
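Steps: dispense buffer (Tris pH 8.0, NaCl 300 mM, TCEP 1 mM, BSA, Tween 20); add 5X protein mix (GST-E1A, His-CtBP, 125 nM each); pin 23 nL compound; 2 h at 37 °C, dark; add 5X beads (50 ug/mL); 1 h; read.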
HP1b chromo inh = HP1-beta chromodomain-methylated histone interaction inhibition. AID 540317. hit rate 0.56% among 390,000. P83916. AlphaScreen HP1-beta / biotin-H3K9me3 peptide binding. Potency, µM (highest dose often 114 µM), for the others: top-dose activity change, negative = inhibition, usual class: inhibitors; also: potency is read from the fitted curve at half-maximal effect; nearly all actives have a fitted effect of over 70% in size
Target sequence (P83916 whole entry, looked up): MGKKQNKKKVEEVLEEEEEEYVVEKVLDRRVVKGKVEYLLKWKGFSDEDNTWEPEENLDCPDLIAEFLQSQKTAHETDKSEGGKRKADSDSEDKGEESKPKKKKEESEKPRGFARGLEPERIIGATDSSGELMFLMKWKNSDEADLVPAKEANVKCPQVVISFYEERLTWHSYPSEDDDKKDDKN
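AlphaScreen: HP1-beta (50 nM) preformed 30 min with biotin-H3(1-18)K9me3 peptide (50 nM) in PBS pH 7.4, 0.01% Tween-20. Compound added for 30 min at RT, then streptavidin donor/nickel chelate acceptor beads (10 ug/mL) for 30 min.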
G9a inh = G9a (human) methyltransferase inhibition. Potency, µM (top dose mostly 102 µM), inactives show at the highest dose activity, negative = inhibition, usual class: inhibitors. hit rate 8.8% among 350,000. G9a H3K9 monomethylation, AlphaScreen, 2 h. Q96KQ7; also: potency is read from the fitted curve at half-maximal effect; % is scaled to controls: 0 for no effect and ±100 for the full control effect; nearly all actives have a fitted effect of over 75% in size
Target sequence (Q96KQ7 913-1193 limits assumed): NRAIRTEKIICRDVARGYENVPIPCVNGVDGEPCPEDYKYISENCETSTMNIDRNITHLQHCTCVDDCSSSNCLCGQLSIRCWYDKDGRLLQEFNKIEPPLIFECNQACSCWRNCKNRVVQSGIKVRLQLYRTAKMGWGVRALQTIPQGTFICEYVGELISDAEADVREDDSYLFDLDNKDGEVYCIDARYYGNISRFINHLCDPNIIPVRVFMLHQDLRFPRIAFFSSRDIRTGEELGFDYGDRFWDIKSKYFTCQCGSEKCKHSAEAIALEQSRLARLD
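AlphaScreen detection with an anti-monomethyl H3K9 antibody quantified product after a 2 h room-temperature reaction containing 500 nM biotinylated H3K9 peptide, 20 µM SAM and 20 nM enzyme, which had been preincubated 15 min with compound.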
BAZ2B block = BAZ2B (human) inhibition | AID 504333 | AlphaScreen BAZ2B-H3K14Ac peptide displacement | Potency, µM (top dose mostly 114 µM), without a hit: at the top dose activity change, negative = inhibition, hits mostly inhibitors | Q9UIF8 | hit rate 4.4% among 360,000; also: potency is read from the fitted curve at half-maximal effect; % is scaled to controls: 0 for no effect and ±100 for the full control effect; nearly all actives have a fitted effect of over 60% in size
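Multi-concentration screen (max 110 uM) measuring displacement of acetylated histone H3 peptide from BAZ2B by AlphaScreen, using 50 nM protein, 50 nM peptide and 10 ug/mL streptavidin donor plus Ni-chelate acceptor beads.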
JMJD2A Tudor = JMJD2A Tudor domain (human) inhibition | O75164 | AlphaScreen JMJD2A-Tudor / H3K4me3 peptide binding | AID 504339 | hit rate 4.4% among 390,000 | Potency, µM (doses to about 114 µM), for the others: at the highest dose activity change, negative = inhibition, hits mostly inhibitors; also: potency is read from the fitted curve at half-maximal effect; % is scaled to controls: 0 for no effect and ±100 for the full control effect; nearly all actives have a fitted effect of over 50% in size
* = called active by the depositor; ? = inconclusive; . = no result given; ! = not active in a repeat; [ ] = dose if it differs, or a comment. Unless noted, calls follow the shape of the dose curve; as a rule, active = well fitted inhibition curve with a large enough effect; inconclusive = small, poorly fitted or top-dose-only effect; inactive = no such curve, though single readings can be large or run the other way.

SMILES	Six1-Eya2 blk	CtBP-E1A blk	HP1b chromo inh	G9a inh	BAZ2B block	JMJD2A Tudor
O=C(NCc1ccco1)c1[nH]c(C(F)(F)F)nc1-c1ccccc1	-28	-4	.	.	.	.
c1ccc2c(CN3CCOCC3)c3ccccc3c(CN3CCOCC3)c2c1	0	6	22%	?	-33%	-17%
C=CCn1c(Cc2cccs2)nnc1SCC(=O)Nc1ccc(C(=O)OCC)cc1	-5	1	36%	4%	-13%	1%
Nc1nc(C(=O)N2CCOCC2)nn1S(=O)(=O)c1ccccc1	2	1	20%	18µM*	50µM*	20µM*
O=S(=O)(c1ccc(Cl)cc1)N1CCC(N2CCCCCC2)CC1	-1	-2	?	2.5µM*	79µM*	2.5µM*
NCCCC[C@@H]1NC(=O)[C@H](CCC(=O)O)NC(=O)c2cc([N+](=O)[O-])cc(I)c2SC[C@@H](C(=O)NCC(N)=O)NC1=O	10	5	24%	3.2µM*	?	22µM*
O=[N+]([O-])c1ccc(S(=O)(=O)N2CCN(C3CCN(Cc4ccccc4)CC3)CC2)cc1	-28	-14	50µM*	32µM*	28µM*	1.8µM*
COc1cccc(/C=N/NC(=O)C(C)n2nnc3ccccc32)c1 (stereo not drawn)	-13	-10	8%	5%[59 µM]	2%	45µM*
NS(=O)(=O)c1ccc(-c2ccc(C=O)o2)cc1	11	.	51%	-42%	-3%	-8%[11.4 µM]
Oc1c(C(c2ccc(Cl)cc2Cl)N2CCN(Cc3ccccc3)CC2)sc2nc(-c3ccco3)nn12 (stereo not drawn)	.	.	?	13µM*	?	?
Cc1cccnc1NC(=O)c1ccc2c(c1)OCO2	5	5	18%	-3%	-8%	5%
CCc1ccc2nc3c(c(C(=O)O)c2c1)CCC3	2	3	0%	50µM*	?	-33%
CC1=NC(=O)C(N=Nc2cccc(C(=O)O)c2)N1c1ccccc1 (stereo not drawn)	-2	-9	-36%	?	50µM*	?
Clc1cccc(OCCn2ccnc2)c1	-6	4	30%	.	-4%	-10%
CC(=O)Nc1ccc(S(=O)(=O)Nc2cc(C)cn(Cc3ccccc3)c2=O)cc1	2	0	27%	14%[59 µM]	-3%	25µM*
COc1ccc(C2c3c(oc4ccccc4c3=O)C(=O)N2c2nc(C)c(C)s2)cc1 (stereo not drawn)	.	.	33%	9%[59 µM]	?	-13%
CCOC(=O)CC1C(=O)NCCN1S(=O)(=O)c1cccc(C(F)(F)F)c1 (stereo not drawn)	10	1	14%	69%	-8%	-13%
CS(=O)(=O)NCC(c1ccco1)N1CCN(c2ccc(F)cc2)CC1 (stereo not drawn)	1	7	34%	45µM*!	-18%	-5%
COc1ccc(CN(CCCN)c2ccc(Br)cn2)cc1	.	.	-1%	.	.	-25%
COc1cc2c(cc1OC)/C(=C/C(=O)c1ccc(F)cc1)NCC2	?	-20	-30%	79µM*	50µM*	?
CCOC(=O)C1CCN(C(=O)CSc2ccccc2)CC1	2	4	?	5%[12.7 µM]	2%	50µM*
COC(=O)C1=COC(OC2OC(CO)C(O)C(O)C2O)C2C1C=CC2(O)CO (stereo not drawn)	-21	1	20µM*	1%[12.7 µM]	28µM*	35µM*
Cc1ccc(C)c(Cn2c(=O)c3c(nc4n3CCN4c3ccccc3)n(C)c2=O)c1	.	.	7%	-32%[59 µM]	-14%	-19%
CCOc1ccc(-c2nc(C#N)c(N3CCCCCC3)o2)cc1	?	-23	?	7.9µM*	11µM*	35µM*
O=C(Nc1ccc(N2CCCCC2)cc1)c1ccccc1	-16	8	2%	?	-24%	-28%
SMILES	Six1-Eya2 blk	CtBP-E1A blk	HP1b chromo inh	G9a inh	BAZ2B block	JMJD2A Tudor
COc1cccc(OC)c1C(=O)N1CCN(Cc2ccccc2C)CC1	8	1	?	32µM*	50µM*	-32%[11.4 µM]
COC(=O)C1C(=O)C2=C(CC1C)NC(=O)CC2c1ccc(F)cc1 (stereo not drawn)	15	-1	4%	26%[12.7 µM]	-3%	-8%
Cc1ccc(S(=O)(=O)NN=Cc2ccc(N3CCOCC3)cc2)cc1[N+](=O)[O-]	-1	-5	12%	.	.	-33%
CCOc1ccc(N(CC(=O)Nc2cc(OC)cc(OC)c2)S(=O)(=O)c2c(C)[nH]c(=O)[nH]c2=O)cc1	-5	-23	29%	-7%[59 µM]	?	-23%
COc1ccccc1OCCNC1CCCC1	-1	11	-17%	40µM*	?	3.5µM*
CS(=O)(=O)c1ncc(Cl)c(C(=O)Nc2ccc(OC(F)F)cc2)n1	2	0	35%	28µM*	5%	-10%
CCn1c(=O)c(C(=O)CN2CCN(S(=O)(=O)c3ccccc3)CC2)c(N)n(Cc2ccccc2)c1=O	-4	-1	2%	-7%	-13%	?
CCc1sc(C(=O)N(CCCOC)c2c(N)n(CC(C)C)c(=O)[nH]c2=O)cc1C	0	0	30%	0.79µM*	-5%	-7%
CCCc1ccc(C2=Nn3c(nnc3C(C)C)SC2)cc1	-1	0	?	8.9µM*	-21%	-35%
COc1cc(Cl)c(C)cc1NC(=O)c1cccc(OC)c1OC	13	-1	87%	23%	37%	41%
Cc1c(Cl)cccc1NC(=O)CCN1C(=O)NC(C)(C)C1=O	-3	11	49%	50µM*	-5%	2%
Cc1cc(-c2n[nH]c(=S)n2/N=C/c2sccc2C)n[nH]1	-15	2	?	1.3µM*	?	3.2µM*
COCCN1Cc2cc3cc(C)ccc3nc2SC1=Nc1ccc(OC)cc1	-15	-5	28%	45µM*	-34%	-26%
COc1ccccc1CNC(=O)CCn1c(=O)c2ccccc2n(CC(=O)Nc2cc(Cl)ccc2C)c1=O	.	.	26%	-6%[59 µM]	-9%	-2%
COc1ccc(N2CCN(CC(O)COC(c3ccc(F)cc3)c3ccc(F)cc3)CC2)cc1 (stereo not drawn)	?	.	?	5.6µM*	20µM*	3.5µM*
Cc1ccc(NC(=O)CCNC(=O)c2ccc(Br)cc2)cc1S(=O)(=O)N1CCCCCC1	-7	8	6%	50µM*	1%	-18%
Cc1ccc2nc(-c3cc(N)cc(N)c3)oc2c1	-13	-12	-30%	-42%[59 µM]	50µM*	?
CCN1CCN(C2=C(NS(=O)(=O)c3ccc(NC(C)=O)cc3)C(=O)c3ccccc3C2=O)CC1	-19	.	30%	?	?	7%
Cc1cccc(C)c1NC(=O)CSc1nc(-c2cccs2)cc(C(F)(F)F)n1	.	.	18%	10%[59 µM]	-2%	-11%
CCc1ccc(NC(=O)Cn2nc(C(F)(F)F)c3c2CCCC3)cc1	.	.	45%	4%[59 µM]	1%	-5%
N#Cc1c(-c2ccc(F)cc2)cc(-c2cccs2)nc1SCC(=O)O	6	.	102%	16%	-35%	-24%
O=C(c1cc2ccccn2n1)N1CCCC1	.	.	.	22%	-5%	.
CC(C)CN(CC(C)C)c1nnc(NC(=O)Nc2cccc(C(F)(F)F)c2)s1	.	.	24%	?	-32%	-16%
Cc1cc(C(C)(C)C)ccc1OCCN1CCCC1	-2	3	-56%	32µM*	?	8.9µM*
